Compounds without any hit were thinned out: in the full panel of roughly 83,000, 20% have a hit.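 How to read the values: 0–100, growth inhibition (40 = 60% inhibited); 0, no net growth; -100 to 0, cell death (-40 = 40% of starting cells died; -100 = all dead).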 Values without a mark were called inactive. The source made the active and inactive calls. Rule for the calls: active = growth percent below 10; inactive = the rest.
Experiments:
Test in all cases: NCI-60 one-dose screen, 48 h (100 = growth as untreated, 0 = no growth, -100 = all killed)
Settings in all cases: 10 µM unless noted
HCT-15 colon = system: HCT-15 colon
HT29 colon = system: HT29 colon
SNB-75 CNS = system: SNB-75 CNS
SNB-19 CNS = system: SNB-19 CNS
U251 CNS = system: U251 CNS
PC-3 prostate = system: PC-3 prostate
SK-MEL-5 melanoma = system: SK-MEL-5 melanoma
UACC-62 melanoma = system: UACC-62 melanoma
LOX IMVI melanoma = system: LOX IMVI melanoma
SK-MEL-28 melanoma = system: SK-MEL-28 melanoma

Row | SMILES | growth (HCT-15 colon) | growth (HT29 colon) | growth (SNB-75 CNS) | growth (SNB-19 CNS) [%] | growth (U251 CNS) [%] | growth (PC-3 prostate) [%] | growth (SK-MEL-5 melanoma) | growth (UACC-62 melanoma) | growth (LOX IMVI melanoma) | growth (SK-MEL-28 melanoma)
1 | Cc1csc(/N=C(N)/N=C(\N)c2cccc(C#N)c2)n1 | 39.3% | 62.4% | 59.5% | 72.3 | 64.7 | 77.4 | 85.7% | 52.1% | 78.1% | 74.6%
2 | O=C1[C@@H]2Cc3c([nH]c4ccccc34)[C@H](c3ccc(Cl)cc3)N2C(=O)CN1C1CCN(Cc2ccccc2)CC1 | 35% | 25% | 43.8% | 66 | 56.5 | 38.8 | 62.3% | 75.4% | 20.7% | 77.8%
3 | CC1=Cc2ccccc2OC12C=Cc1ccccc1O2 (stereo not given) | 96.8% | 98.2% | 81.4% | 91.1 | 102 | 84.9 | 92.4% | 83% | 90.6% | 114%
4 | Cc1ccccc1N1CCN(C2=C(Cl)C(=O)c3ncccc3C2=O)CC1 | 4.38% (active) | 94.9% | 82.6% | 74.9 | 71.3 | 66.1 | 88.8% | 66.2% | 1.19% (active) | 35.9%
5 | c1ccc(-c2cn3c(-c4c[nH]c5ccccc45)csc3n2)cc1 | 85.6% | 63% | 80.9% | 59.7 | 61 | 43.2 | 81% | 49.6% | 83.7% | 71.9%
6 | Cc1cccc(N2CCN(C3=C(Cl)C(=O)c4ncccc4C3=O)CC2)c1 | 24.8% | 104% | 84.3% | 79.5 | 85.2 | 72.9 | 95.2% | 74.3% | 24.2% | 92.1%
7 | CC(=O)OCCCCN1C=C/C(=C\C(=O)n2ccc3ccccc32)c2ccccc21 | 101% | 113% | 100% | 103 | 102 | 101 | 100% | 89.4% | 99.9% | 111%
8 | O=C(/C=C/c1ccc(Cl)c(Cl)c1)Nc1ncc(Cc2ccc(Cl)c(Cl)c2)s1 | 29% | 36.2% | 95.5% | 74 | 58.2 | 45.3 | 51.4% | 10.3% | 23.3% | 48.5%
9 | CCNC(=O)Oc1ccc(/C(=C(/C)c2ccc(Cl)cc2)c2ccc(OCCN3CCCCCC3)cc2)cc1 | -31.6% (active) | -48.4% (active) | 75.6% | 34.2 | 27.5 | 13.4 | 33.1% | 2.74% (active) | -87.8% (active) | -76% (active)
10 | CC(=O)Nc1nc(C)c(-c2csc(Nc3ccccc3)n2)s1 | 16.4% | 28.7% | 38.3% | 35.8 | 40.8 | 31.8 | 9.06% (active) | 21.4% | 21.4% | 38.1%
11 | COc1ccc(Cn2cc(C#N)c(N)c2C(C)=O)cc1 | 98.5% | 112% | 84.5% | 85.8 | 109 | 105 | 100% | 87.1% | 98.6% | 109%
12 | CN1CCN(c2ccc(Nc3nc(NCCNS(=O)(=O)c4ccccc4)c4sccc4n3)cc2)CC1 | 95.2% | 99.6% | 81.5% | 98.9 | 103 | 95.4 | 97.4% | 96.4% | 108% | 104%
13 | CCCc1cc2cc(-n3nc(CC)c4c3CC(C)(C)CC4=O)cc(NC3CCC(O)CC3)c2c(=O)[nH]1 (stereo not given) | 17% | 7.9% (active) | -6.85% (active) | 30.6 | 27.8 | 32.8 | 14.1% | 26.6% | 23.7% | 40.8%

— PubChem BioAssay (NCI)
